High-throughput results as filed in PubChem.
Sampled rows, rich in hits. Any-hit rate of the full collection: about 2.9%.
MEKK2wt PB1 HTS: raises or lowers MEK5 binding to wildtype human MEKK2 PB1 domain; Q9Y2U5; hit rate 1.1% among 290,000; AID 1531; bead flow cytometry, Alexa488-MEK5 binding to MEKK2 WT; actives lie on both sides; binding response (% of control), % at 10 µM; in the data active = binding response below about 67% or above about 130%
MEKK3 PB1 HTS: raises or lowers MEK5 binding to the human MEKK3 PB1 domain; Q99759; bead-based flow cytometry, Alexa488-MEK5 binding to MEKK3; actives lie on both sides; 0 = blocked by unlabeled MEK5, 100 = vehicle; binding response (% of control), % at 10 µM; hit rate 1.4% among 290,000;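 active = binding response more than 3 SD above or below the average of its plate-row segment, actives on both sides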;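 also: Alexa488 bead fluorescence after subtracting the streptavidin-only scavenger bead signal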
MEKK2 mut-MEK5: signal of MEK5 binding to mutant human MEKK2 PB1 domain | percent response, % at 10 µM | AID 1530 | hit rate 0.35% among 290,000 | bead flow cytometry, Alexa488-MEK5 binding to MEKK2 mutant; in the data active = percent response above about 24%, passing the limit was not always enough
CRFBP-R2 block: blocks CRF-induced signaling of the CRF-BP/CRF-R2 complex | hit rate 0.59% among 350,000 | inhibition, % at 11.8 µM | HEK293 CRF-R2/CRF-BP, CRF-induced calcium fluorescence;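 active = inhibition of the ligand-induced calcium signal above about 50% at the single tested concentration, limit read from the data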
CRFBP-R2 agonist: CRF-BP/CRF-R2 complex agonism. activation, % at 13.2 µM. AID 588473. HEK293 CRF-R2/CRF-BP, calcium dye fluorescence (FLIPR); percent of saturating CRF peptide response. hit rate 0.46% among 350,000;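 active = activation of at least 50%, plus an integration ratio under a set limit after plate pattern correction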;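 also: plate controls were neutral control wells without compound for no effect and CRF at EC100 for full effect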
ABCB6 inh MLPCN: blocks the human ABCB6 transporter; AID 602162; hit rate 0.19% among 360,000; K562-ABCB6 porphyrin accumulation, flow cytometry, 1 h; stronger effect = lower value; fluorescence ratio to DMSO, % at 10 µM;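 active = fluorescence ratio to DMSO below 75%, the collection mean minus 3 SD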;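 also: signal is porphyrin accumulated inside mitochondria; 100% equals median channel fluorescence of DMSO control wells; lower ratio means ABCB6 inhibition with less porphyrin fluorescence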
Target sequence (Q9NP58 whole entry, looked up): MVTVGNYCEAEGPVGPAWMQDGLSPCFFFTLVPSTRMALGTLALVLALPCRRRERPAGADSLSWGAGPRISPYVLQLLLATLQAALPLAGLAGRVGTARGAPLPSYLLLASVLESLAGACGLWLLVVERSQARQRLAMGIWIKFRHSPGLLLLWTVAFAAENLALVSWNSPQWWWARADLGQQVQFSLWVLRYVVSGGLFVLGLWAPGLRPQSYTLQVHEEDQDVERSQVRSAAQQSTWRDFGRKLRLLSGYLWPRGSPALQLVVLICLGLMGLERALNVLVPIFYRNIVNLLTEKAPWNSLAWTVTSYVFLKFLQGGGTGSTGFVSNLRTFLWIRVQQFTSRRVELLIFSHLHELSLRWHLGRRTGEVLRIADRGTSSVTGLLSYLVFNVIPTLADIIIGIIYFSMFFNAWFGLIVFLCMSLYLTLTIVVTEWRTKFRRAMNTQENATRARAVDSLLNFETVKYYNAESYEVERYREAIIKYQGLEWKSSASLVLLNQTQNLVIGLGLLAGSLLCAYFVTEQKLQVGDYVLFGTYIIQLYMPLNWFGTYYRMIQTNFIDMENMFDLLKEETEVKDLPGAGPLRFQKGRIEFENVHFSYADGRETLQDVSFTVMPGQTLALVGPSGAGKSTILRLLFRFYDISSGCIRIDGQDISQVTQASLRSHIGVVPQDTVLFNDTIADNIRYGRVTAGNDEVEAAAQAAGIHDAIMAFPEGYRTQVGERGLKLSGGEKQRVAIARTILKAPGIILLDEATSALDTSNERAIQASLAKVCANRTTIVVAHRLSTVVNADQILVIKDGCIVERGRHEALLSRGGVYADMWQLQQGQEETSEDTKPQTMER
Starred values were filed as active, the others as inactive; i = inactive; / = no result given.

SMILES | MEKK2wt PB1 HTS | MEKK3 PB1 HTS | MEKK2 mut-MEK5 | CRFBP-R2 block | CRFBP-R2 agonist | ABCB6 inh MLPCN
CCCCn1c(N)c(N(CC)C(=O)C2=NN(c3ccccc3)C(=O)CC2)c(=O)[nH]c1=O | / | / | / | -1 | 1 | 102
CCN(C(=O)COC(=O)Cc1cccc2ccccc12)C1CCS(=O)(=O)C1 (stereo not drawn) | / | / | / | 122* | -1 | 100
Cc1ccc(N/N=C(\C#N)C(N)=S)c(C)c1 | 90 | 89 | -2 | -5 | 60* | 98
COc1cc(N2CCCC2)c(OC)cc1/C=C(/C#N)c1cccc(F)c1 | 101 | 97 | 155* | -90 | 47 | 301
C[C@@H](C(=O)N1CCN(C(=O)OC(C)(C)C)CC1)n1cc(-c2cn([C@@H](C)C(=O)N3CCN(C(=O)OC(C)(C)C)CC3)nn2)nn1 | 4.0* | 89 | 4 | / | / | /
CCc1nnc(NC(=O)COc2ccc3c(c2)OCO3)s1 | 96 | 96 | -6 | -10 | 0 | 97
Cc1cccc(C(=O)N2CCc3cc(-c4csc(NC(=O)CN5CCCC5)n4)ccc32)c1 | 121 | 105 | 25* | -12 | 0 | 94
NC(=O)c1c(NC(=O)c2c(F)cccc2F)sc2c1CCN(Cc1ccccc1)C2 | 99 | 101 | 0 | -36 | 23 | 102
O=C(Nc1ccccc1-c1ccccc1)c1cccc(C(F)(F)F)c1 | 93 | 94 | 2 | 1 | -3 | 102
CC1(C)CC(=O)C2=C(C1)c1c(ccc3ccccc13)NC2c1ccc(C(=O)O)cc1 (stereo not drawn) | 98 | 102 | 1 | -7 | 1 | 93
O=C(CC1CCCCC1)c1c(O)c2ccccc2oc1=O | 94 | 92 | -8 | 37 | 70* | 97
S=C(N/N=C/c1ccccc1Cl)Nc1ccccc1 | 97 | 101 | 1 | -59 | -1 | 85
N/C(=C\C(=O)c1cc(Cl)ccc1O)C(Cl)(Cl)Cl | -3.0* | 103 | 3 | 21 | -5 | 101
O=[N+]([O-])c1ccc(N2N=C(c3ccco3)CC2c2ccccc2)cc1 (stereo not drawn) | 88 | 105 | 6 | -122 | 51* | 134
O=C(COC(=O)[C@H](Cc1ccccc1)NC(=O)c1ccco1)NC(c1ccccc1)c1ccccc1 | 104 | 106 | 6 | -16 | 8 | 89
CNc1nc(NC)nc(NNC(=O)c2ccccc2)n1 | / | / | / | 51* | -2 | 94
CC(C)OCCCNC(=O)c1cn(C)c2ccc(S(=O)(=O)N(C)C3CCCCC3)cc2c1=O | 98 | 100 | 0 | -8 | -1 | 97
COc1ccc(C2c3ccc(O)cc3Oc3ncn(CCN4CCOCC4)c(=N)c32)cc1 (stereo not drawn) | 97 | 93 | -14 | 11 | 0 | 99
CC(C)=NNC(=O)C1=NNC(=O)C1 | 90 | 94 | -3 | 24 | -3 | 99
O=C(Nc1nc2ccccc2[nH]1)c1cccc(F)c1 | 107 | 103 | 5 | -17 | 4 | 99
Cc1onc(-c2ccccc2)c1-c1nnc(CN2CCN(S(=O)(=O)c3ccccc3F)CC2)o1 | / | / | / | -6 | 0 | 101
O=C(NCC(c1ccco1)N1CCCC1)c1cc2cc(Cl)ccc2o1 (stereo not drawn) | / | / | / | -27 | 57* | 100
Cn1c2ccccc2c(=O)c2c(=O)n(C3CCCCCC3)c(C3CCCCC3)nc21 | 105 | 104 | 10 | -30 | 127* | 88
CN(C)c1ccc(/C=C/c2ccc3ccccc3n2)cc1 | 93 | 97 | 4 | -90 | 90* | 158
Cc1cccc(C(=O)NC(=S)NNC(=O)c2ccc(Cl)cc2)c1 | 94 | 97 | -2 | -148 | 213* | 99
SMILES | MEKK2wt PB1 HTS | MEKK3 PB1 HTS | MEKK2 mut-MEK5 | CRFBP-R2 block | CRFBP-R2 agonist | ABCB6 inh MLPCN
CCN(CC)c1ccc(/C=C/C(=O)C2C(=O)C=C(C)OC2=O)cc1 (stereo not drawn) | 72 | 108 | 61* | -476 | 377* | i
CCOc1cc(/C=C/C(=O)Nc2ccc(C(=O)NCCN(CC)CC)cc2)ccc1OCC(C)C | 138* | 122 | 4 | -46 | 4 | 96
CCNS(=O)(=O)c1ccc(NC(=O)Nc2cc(C)ccc2OC)cc1 | 102 | 104 | 0 | -9 | 1 | 93
CC(C)(C)C(=O)NC(=S)NNC(=O)c1ccc(Cl)cc1Cl | 98 | 95 | -3 | -15 | 129* | 98
COc1ccc(CNc2cccc3[nH]c(C(F)(F)F)nc23)cc1OC | 107 | 105 | 1 | 19 | 0 | 99
Cc1ccccc1Cn1c(C)nc2ccc([N+](=O)[O-])cc2c1=O | 102 | 107 | 7 | 2 | -1 | 108
COc1ccc(-c2nc(C#N)c(N3CCC(C(N)=O)CC3)o2)cc1OC | 95 | 101 | 1 | 24 | 0 | 100
CNS(=O)(=O)c1cccc(C(=O)NCC(c2ccco2)N(C)C)c1 (stereo not drawn) | 102 | 99 | 3 | 111* | 0 | 95
CC(=O)n1c(-c2ccccc2)c(CO)c2ccccc21 | 95 | 100 | -1 | 3 | -1 | 98
O=C1Nc2ccccc2C1=Nc1ccc(F)cc1 | 108 | 101 | 9 | -1 | -1 | 97
Cc1cccc(N2C(=O)c3cccc4c(N(C)CCO)ccc(c34)C2=O)c1 | / | / | / | -216 | 191* | 109
C=CCOC(=O)C1=C[C@H](C(C)(C)C)[C@@H](CCCO)[C@H](OCC)O1 | 95 | 98 | -5 | 5 | 1 | 97
Cc1onc(-c2ccccc2)c1C(=O)NC(=S)NNC(=O)c1cccnc1 | 102 | 104 | 0 | 10 | 0 | 99
COC1C(CO)OC(n2c3c(Cl)cccc3c3c4c(c5c6cccc(Cl)c6[nH]c5c32)C(=O)NC4=O)C(O)C1O (stereo not drawn) | / | / | / | -75 | 67* | 101
CC(Oc1ccc(Cl)cc1)C(=O)Nc1ccccc1N1CCOCC1 (stereo not drawn) | / | / | / | -48 | 53* | 97
Cc1cccc2c1-c1sc(C(=O)NCCCN3CCCC(C)C3)cc1CO2 (stereo not drawn) | 171* | 105 | 24* | -9 | 6 | 97
CCN(CC)C(=O)c1sc2nc(-c3cccs3)cc(-c3cccs3)c2c1N | 81 | 98 | -6 | -19 | 6 | 151
Cc1cccc(N2C(N)=NC(N)=NC23CCCCC3)c1 | / | / | / | 52* | 3 | 87
Cc1ccc2c(c1)N(C(=O)CCC(=O)NC1CCN(Cc3ccccc3)CC1)CC(C)O2 (stereo not drawn) | 99 | 96 | -1 | 41 | -2 | 94
CC1(O)CC(c2ccc(Cl)cc2)=NN1C(=O)c1ccc([N+](=O)[O-])cc1 (stereo not drawn) | 95 | 99 | -5 | 100* | 74* | 99
COc1cc(NC(=O)CSc2cc(C)c3cc(C)cc(C)c3n2)c(C(=O)O)cc1OC | 93 | 94 | -4 | 65* | -5 | 98
CCN(CC)CCNC(=O)C(=O)NCC1OCCN1S(=O)(=O)c1ccc(Cl)cc1 (stereo not drawn) | 142* | 102 | 18 | -8 | -1 | 92
O=C(c1ccco1)N1CCN=C1SCc1ccccc1Cl | 109 | 108 | 2 | 101* | -1 | 98
